Screening data as filed in PubChem.
Cruzain inh noDet: blocks cruzain activity in detergent-free assay | actives 2.3% (n = 200,000) | Potency, µM, without a hit: max response, negative = inhibition, hits mostly inhibitors | purified cruzain, Z-FR-AMC fluorescence, no detergent;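 further: plate controls were enzyme without inhibitor for no effect and buffer without enzyme for full effect; nearly all actives have a fitted effect of over 40% in size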
Target sequence (P25779 123-467 limits assumed): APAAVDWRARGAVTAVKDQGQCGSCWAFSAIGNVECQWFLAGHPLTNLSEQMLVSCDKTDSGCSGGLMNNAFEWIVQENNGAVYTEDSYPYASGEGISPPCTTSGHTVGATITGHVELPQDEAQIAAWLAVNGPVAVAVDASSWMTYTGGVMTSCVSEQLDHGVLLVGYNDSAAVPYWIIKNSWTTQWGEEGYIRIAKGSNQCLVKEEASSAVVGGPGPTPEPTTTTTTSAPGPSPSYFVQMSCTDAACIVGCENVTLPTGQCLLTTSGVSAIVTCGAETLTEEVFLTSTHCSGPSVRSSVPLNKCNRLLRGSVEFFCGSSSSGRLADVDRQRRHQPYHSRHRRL
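Detergent-free condition (0.00005% Triton X-100) in acetate buffer pH 5.5 with DTT. 1.5 nM enzyme and compound were pre-mixed 15 min, then 2 uM Z-FR-AMC substrate added; reaction progress from fluorescence change between first and third reads (60 s).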
Cruzain inh Det: inhibitors of Trypanosoma cruzi cruzain with detergent. purified cruzain, Z-FR-AMC fluorescence, 0.01% Triton. Potency, µM, for the others: max response, negative = inhibition, hits mostly inhibitors. actives 0.43% (n = 200,000);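 further: plate controls were neutral wells for no effect and buffer without enzyme for full effect; nearly all actives have a fitted effect of over 40% in size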
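Detergent-containing arm of a paired screen for aggregation-based inhibition: 0.01% Triton X-100 present. Cruzain at 1.5 nM cleaved 2 uM Z-FR-AMC at pH 5.5 with 5 mM DTT; AMC fluorescence gain over 60 s measured activity.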
* = called active by the depositor; ? = inconclusive. Shown are actives, neighbours in structure and some others; about 2.4% of the full set was active somewhere. The call rests on the fitted dose curve; in most records, active means well fitted curve in the direction sought with a large enough effect; inconclusive means small, poorly fitted or top-dose-only effect, or another doubt; inactive means no such curve, though single readings can be large; an effect the other way counts as inactive or inconclusive. Potency means the concentration at half of the fitted maximal effect.

SMILES	Cruzain inh noDet	Cruzain inh Det
N#Cc1cc(-c2ccccc2)nnc1Sc1ccc(F)cc1	4%	0%
Cc1ccc([N+](=O)[O-])cc1C	6%	1%
COc1ccccc1[C@H]1C(c2cccc(Cl)c2)=NN(c2ccccc2)[C@@H]1CO	?	0%
COc1ccc(CN2C(=O)Cc3c2nc(N)c2c(N)nc(N4CCCCC4)c(C#N)c32)cc1	6.3µM*	-9%
COc1cc(NC(=O)c2cccs2)c(C(=O)OCC(=O)NC(=O)NC(C)(C)C)cc1OC	?	-14%
Cc1cccc(-c2nc3nc(C)cc(NC(C)c4ccccc4)n3n2)c1 (stereo not given)	16%	-6%
COc1ccc(C(=O)Nc2cccc(-c3cc4ccccc4oc3=O)c2)cc1[N+](=O)[O-]	10µM*	-9%
Cc1nnc(NC(=O)CSc2nc3ccccc3o2)s1	-13%	2%
CCCCOc1ccc(CNC(=O)NS(=O)(=O)c2ccc(OCC(C)C)cc2)cc1	7.9µM*	7%
CCC(=O)CCC(=O)c1ccc2ccccc2c1	-7%	-4%
O=c1c2ccccc2nc2n1CCC2	13µM*	?
C[C@H](NC(=O)OC(C)(C)C)c1nnc(SCc2c(F)cccc2Cl)o1	-5%	-2%
CC(C)c1ccc(-c2noc(SCC(=O)N3CCCCC3C)n2)cc1 (stereo not given)	12%	-5%
Cc1ccccc1CSc1ncc(Cl)c(C(=O)Nc2nc3ccc(F)cc3s2)n1	-6%	0%
COc1ccc(C(=O)Nc2ccc(NC(=O)c3cccs3)cc2)cc1OC	-27%	-1%
Cc1nc2nc(NCc3cccc(Cl)c3)[nH]n2c(=O)c1Cc1ccccc1	-13%	-1%
O=C(Nc1ccc(C(=O)N2CCN(c3cccc(Cl)c3)CC2)cc1)c1nsc2ccccc12	10µM*	-1%
CC(=O)c1ccc(NC(=O)COC(=O)CCC(=O)c2cccs2)cc1	-1%	-1%
O=C(/C=C/c1ccccc1)Nn1c(-c2cccs2)nc2ccccc2c1=O	?	-8%
Cn1cc(-c2nc3cncnc3n(CCN)c2=O)c2ccccc21	-14%	1%
COc1ccc(/C=C/C(=O)C(C(N)=O)=C2SCCS2)cc1	7%	-6%
Cc1ccc(CSc2sc(C(=O)c3ccccc3)c(N)c2C#N)cc1	20µM*	-1%
COc1cccc(Nc2nc3ccc(C(=O)c4ccccc4)cc3n3c(C)nnc23)c1	-5%	-1%
COc1cc(NC(=O)c2cc(-c3ccco3)on2)c(OC)cc1Cl	10µM*	5%
N/C(=N\N=C\c1ccnc2ccccc12)SC1CC(=O)N(c2ccc(Br)cc2)C1=O (stereo not given)	10µM*	-20%
SMILES	Cruzain inh noDet	Cruzain inh Det
Cc1ccc(CN2CCN(C3CCNCC3)C(=O)C2=O)cc1	-1%	0%
COc1cc(C2c3c(oc4ccccc4c3=O)C(=O)N2Cc2ccc(C)cc2)ccc1O (stereo not given)	-3%	0%
O=C(NC(=S)Nc1ccc(N2CCCCC2)cc1)c1ccc2c(c1)OCCO2	25µM*	-4%
CC(C)c1ccc(NC(=O)COc2nnc(-c3cccs3)c(-c3cccs3)n2)cc1	5%	-7%
CCN1CCN(C(c2ccc(SC)cc2)c2c(O)cc(C)n(Cc3ccco3)c2=O)CC1 (stereo not given)	?	1%
O=C1CCCC2CCCCN12 (stereo not given)	-3%	3%
CN(C)S(=O)(=O)c1ccc2c(c1)N(CC(=O)N1CCN(c3ccc(F)cc3)CC1)CCS2	13%	-6%
CC(C)(C)c1ccc(C(=O)NC2(C(F)(F)F)NC(=O)N(CCc3ccccc3)C2=O)cc1 (stereo not given)	5%	-1%
O=C(CNc1ccccc1)N/N=C/c1cn(-c2ccccc2)nc1-c1ccccc1	25µM*	-6%
COc1ccc(CNS(=O)(=O)c2cc(C(=O)Nc3cc(Cl)cc(Cl)c3)ccc2F)cc1	-2%	0%
CC1CCN(S(=O)(=O)c2ccc3nc(Nc4cccc(C(F)(F)F)c4)ccc3c2)CC1	?	0%
O=C(CSc1oc(-c2ccccc2)nc1S(=O)(=O)c1ccc(Br)cc1)c1ccccc1	13µM*	-4%
Cc1ccc(-c2nnn(CC(=O)N(c3ccc(F)cc3)C(C(=O)NC3CCCC3)c3ccco3)n2)o1 (stereo not given)	10µM*	2%
CCCn1c(C)nc2c(NC(C)CN(C)C)nc(C)nc21 (stereo not given)	-2%	-2%
Cc1cccc2sc(NC(=O)C3CCN(S(=O)(=O)c4cc([N+](=O)[O-])ccc4Cl)CC3)nc12	20µM*	-4%
O=C(Nc1nc(-c2ccccc2)cs1)c1cccnc1	-7%	3%
Cc1ccc(C(=O)NCC(=O)OCC(=O)c2ccc(C)c([N+](=O)[O-])c2)cc1	13µM*	16µM*
COc1ccc(S(=O)(=O)Nc2cc3c(cc2N2CCOCC2)n(C)c(=O)n3C)cc1	13%	-1%
CCOc1ncccc1C(=O)OCC(=O)Nc1ccc(-c2nc3ccc(C)cc3s2)cc1	-3%	-5%
Cc1ccc(Cl)cc1NC(=O)Nc1cccc(OCc2cc(=O)n3ccccc3n2)c1	-9%	4%
Cc1ccc(NC(=O)CSc2[nH]c(=O)ncc2C)cc1	0%	1%
O=c1c2ccccc2nc(SCc2nnc(-c3ccccc3Br)o2)n1-c1ccccc1	32µM*	-1%
COc1ccccc1/C=C/c1nc(C#N)c(N(C)C)o1	?	14µM*
O=C(CCc1ccc(S(=O)(=O)N2CCCCC2)cc1)c1nnc(-c2ccccc2)o1	25µM*	-3%
Cc1ccc(S(=O)(=O)ON2C(=O)c3cccc4cccc(c34)C2=O)cc1	5%	-11%
SMILES	Cruzain inh noDet	Cruzain inh Det
NS(=O)(=O)c1ccc(NS(=O)(=O)c2ccc(NC(=O)c3ccc(-c4ccccc4)cc3)cc2)cc1	13µM*	-25%
c1nc[nH]n1	-2%	5%
CCOC(=O)c1cc(-c2ccccc2)sc1N	25µM*	-12%
O[C@@H](c1cc([C@@]23C[C@H]4CC[C@@H]2C[C@H](C4)C3)nc2c(Cl)cc(Cl)cc12)C1CCCCN1 (stereo not given in full)	3%	-2%
COc1ccccc1NC(=O)Cn1c(=O)n(-c2cccc(Cl)c2)c(=O)c2c1c1cc(C)ccc1n2C	2%	3%
N#Cc1nc(-c2ccc(COc3ccc(Cl)cc3)o2)oc1N1CCCCC1	3%	-1%
CCOC(=O)c1c(NC(=O)COc2ccccc2Br)sc2c1CCCCC2	2%	-6%
CCOc1ccc(C(=O)Nc2cc(-c3ccccc3)no2)cc1	20µM*	-2%
CCn1c(COc2ccc3c(c2)CCCC3)nnc1SCC(=O)Nc1nccs1	7.9µM*	9%
COCCn1c(C)cc(C2=NNC(=Nc3ccc(OC)cc3)SC2)c1C	1%	-1%
N#Cc1cnn2cc(-c3ncc(C(F)(F)F)cc3Cl)cnc12	1%	1%
Cc1oc2ncn(CC(C)C)c(=O)c2c1C(=O)NCc1cccc(Cl)c1	8%	-5%
N#CC(C#N)=CNCCN1CCN(C=C(C#N)C#N)CC1	9%	4%
CCOC(=O)c1c(C)[nH]c(C(=O)COC(=O)CNC(=O)C2CCCCC2)c1C	7.9µM*	?
